Values joined by “and” are separate entries in the source; they are usually repeats but may differ in a detail not shown here. Equal entries are not always repeated.
How the values were obtained:
[1] = target: T1, Tyrosine-protein kinase receptor TYRO3 (Homo sapiens) (UniProt Q06418); settings: at 1 µM
T1 sequence (whole entry): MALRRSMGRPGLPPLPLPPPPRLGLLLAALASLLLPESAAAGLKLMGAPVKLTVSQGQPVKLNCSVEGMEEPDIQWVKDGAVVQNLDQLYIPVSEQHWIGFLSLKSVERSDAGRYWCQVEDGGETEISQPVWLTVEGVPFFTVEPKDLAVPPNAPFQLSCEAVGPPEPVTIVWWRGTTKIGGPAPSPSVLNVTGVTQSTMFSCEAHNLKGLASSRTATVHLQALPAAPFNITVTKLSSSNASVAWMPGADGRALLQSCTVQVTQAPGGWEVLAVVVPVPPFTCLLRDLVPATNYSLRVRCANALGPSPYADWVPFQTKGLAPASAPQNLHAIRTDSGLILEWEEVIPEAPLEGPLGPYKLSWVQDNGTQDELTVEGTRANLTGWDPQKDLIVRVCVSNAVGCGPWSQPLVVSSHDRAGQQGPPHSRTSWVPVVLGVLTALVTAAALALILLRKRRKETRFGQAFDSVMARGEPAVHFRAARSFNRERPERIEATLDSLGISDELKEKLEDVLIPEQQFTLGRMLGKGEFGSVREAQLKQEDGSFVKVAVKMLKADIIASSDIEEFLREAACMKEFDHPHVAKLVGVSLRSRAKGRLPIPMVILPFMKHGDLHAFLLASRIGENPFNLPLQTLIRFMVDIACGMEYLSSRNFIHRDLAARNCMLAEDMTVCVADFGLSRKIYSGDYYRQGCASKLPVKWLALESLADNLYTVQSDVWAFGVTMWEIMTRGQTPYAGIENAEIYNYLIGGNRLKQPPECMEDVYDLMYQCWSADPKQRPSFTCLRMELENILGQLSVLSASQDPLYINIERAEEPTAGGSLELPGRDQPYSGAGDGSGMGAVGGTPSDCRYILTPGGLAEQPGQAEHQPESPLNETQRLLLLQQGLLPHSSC

[2] = target: Tyrosine-protein kinase Yes (Homo sapiens) (UniProt P07947); settings: at 0.1 µM
[3] = target: Tyrosine-protein kinase Yes (Homo sapiens) (UniProt P07947); settings: at 1 µM
[4] = target: T2, Tyrosine-protein kinase ZAP-70 (Homo sapiens) (UniProt P43403); settings: at 0.1 µM
T2 sequence (whole entry): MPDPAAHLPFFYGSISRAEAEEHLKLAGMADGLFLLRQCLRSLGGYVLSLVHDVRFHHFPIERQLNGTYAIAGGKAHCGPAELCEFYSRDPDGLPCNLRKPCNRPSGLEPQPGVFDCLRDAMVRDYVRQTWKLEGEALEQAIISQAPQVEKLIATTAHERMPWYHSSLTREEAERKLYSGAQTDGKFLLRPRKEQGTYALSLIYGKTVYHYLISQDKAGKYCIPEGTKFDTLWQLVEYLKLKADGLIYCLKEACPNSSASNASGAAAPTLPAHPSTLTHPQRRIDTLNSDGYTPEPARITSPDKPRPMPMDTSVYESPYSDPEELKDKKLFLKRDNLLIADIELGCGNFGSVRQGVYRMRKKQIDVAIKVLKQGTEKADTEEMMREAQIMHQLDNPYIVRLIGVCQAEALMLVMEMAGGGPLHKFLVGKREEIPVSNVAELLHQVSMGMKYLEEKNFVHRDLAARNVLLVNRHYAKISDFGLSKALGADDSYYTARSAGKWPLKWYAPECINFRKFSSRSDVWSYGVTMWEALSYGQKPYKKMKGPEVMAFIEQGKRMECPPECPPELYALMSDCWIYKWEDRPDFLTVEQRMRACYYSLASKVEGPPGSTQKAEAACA

[5] = target: T2, Tyrosine-protein kinase ZAP-70 (Homo sapiens); settings: at 1 µM
[6] = target: Serine/threonine-protein kinase B-raf (Homo sapiens) (UniProt P15056); settings: at 0.1 µM
[7] = target: Serine/threonine-protein kinase B-raf (Homo sapiens) (UniProt P15056); settings: at 1 µM
[8] = test system: Serine/threonine-protein kinase B-raf (Homo sapiens), P15056 [V600E]; settings: at 0.1 µM
[9] = test system: Serine/threonine-protein kinase B-raf (Homo sapiens), P15056 [V600E]; settings: at 1 µM
[10] = target: RAF proto-oncogene serine/threonine-protein kinase (Homo sapiens) (UniProt P04049); settings: at 0.1 µM
[11] = target: RAF proto-oncogene serine/threonine-protein kinase (Homo sapiens) (UniProt P04049); settings: at 1 µM
[12] = target: T3, Interleukin-1 receptor-associated kinase 4 (Homo sapiens) (UniProt Q9NWZ3); settings: at 0.1 µM
T3 sequence (whole entry): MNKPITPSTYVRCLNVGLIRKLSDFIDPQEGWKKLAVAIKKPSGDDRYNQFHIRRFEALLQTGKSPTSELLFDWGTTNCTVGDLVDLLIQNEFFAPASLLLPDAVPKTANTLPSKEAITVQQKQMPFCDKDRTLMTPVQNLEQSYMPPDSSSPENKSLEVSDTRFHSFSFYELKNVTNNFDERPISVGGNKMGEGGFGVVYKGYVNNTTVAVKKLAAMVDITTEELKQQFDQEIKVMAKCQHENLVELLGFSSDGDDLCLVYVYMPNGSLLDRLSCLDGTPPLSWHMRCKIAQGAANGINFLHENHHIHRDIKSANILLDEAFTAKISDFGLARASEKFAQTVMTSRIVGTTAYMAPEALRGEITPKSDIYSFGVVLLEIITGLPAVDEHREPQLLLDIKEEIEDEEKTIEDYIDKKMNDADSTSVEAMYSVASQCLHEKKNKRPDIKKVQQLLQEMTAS

[13] = target: T3, Interleukin-1 receptor-associated kinase 4 (Homo sapiens); settings: at 1 µM
[14] = target: Leucine-rich repeat serine/threonine-protein kinase 2 (Homo sapiens) (UniProt Q5S007); settings: at 0.1 µM
[15] = target: Leucine-rich repeat serine/threonine-protein kinase 2 (Homo sapiens) (UniProt Q5S007); settings: at 1 µM
[16] = test system: Leucine-rich repeat serine/threonine-protein kinase 2 (Homo sapiens), Q5S007 [G2019S]; settings: at 0.1 µM
[17] = test system: Leucine-rich repeat serine/threonine-protein kinase 2 (Homo sapiens), Q5S007 [G2019S]; settings: at 1 µM

Sequence of Serine/threonine-protein kinase B-raf (Homo sapiens) (P15056 whole entry): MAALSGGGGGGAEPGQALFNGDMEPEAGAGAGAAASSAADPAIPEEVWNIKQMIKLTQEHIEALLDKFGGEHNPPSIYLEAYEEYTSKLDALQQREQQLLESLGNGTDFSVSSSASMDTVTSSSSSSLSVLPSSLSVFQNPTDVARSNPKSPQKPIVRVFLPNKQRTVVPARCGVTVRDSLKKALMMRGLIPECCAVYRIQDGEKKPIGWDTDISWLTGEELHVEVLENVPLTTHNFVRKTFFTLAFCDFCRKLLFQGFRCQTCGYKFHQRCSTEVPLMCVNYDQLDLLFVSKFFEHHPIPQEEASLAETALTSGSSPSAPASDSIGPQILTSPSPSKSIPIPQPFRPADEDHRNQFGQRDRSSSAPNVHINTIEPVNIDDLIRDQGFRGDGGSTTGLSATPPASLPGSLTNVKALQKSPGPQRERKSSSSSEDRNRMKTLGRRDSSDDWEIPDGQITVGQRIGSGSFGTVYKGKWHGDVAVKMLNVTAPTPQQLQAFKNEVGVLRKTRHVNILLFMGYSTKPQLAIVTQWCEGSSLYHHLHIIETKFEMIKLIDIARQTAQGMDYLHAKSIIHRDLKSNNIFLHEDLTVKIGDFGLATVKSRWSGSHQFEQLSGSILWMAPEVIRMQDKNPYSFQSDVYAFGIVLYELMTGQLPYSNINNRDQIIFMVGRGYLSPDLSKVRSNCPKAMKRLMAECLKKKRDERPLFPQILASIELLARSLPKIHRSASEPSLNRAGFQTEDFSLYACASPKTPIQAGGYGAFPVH
Sequence of Tyrosine-protein kinase Yes (Homo sapiens) (P07947 2-543 limits assumed): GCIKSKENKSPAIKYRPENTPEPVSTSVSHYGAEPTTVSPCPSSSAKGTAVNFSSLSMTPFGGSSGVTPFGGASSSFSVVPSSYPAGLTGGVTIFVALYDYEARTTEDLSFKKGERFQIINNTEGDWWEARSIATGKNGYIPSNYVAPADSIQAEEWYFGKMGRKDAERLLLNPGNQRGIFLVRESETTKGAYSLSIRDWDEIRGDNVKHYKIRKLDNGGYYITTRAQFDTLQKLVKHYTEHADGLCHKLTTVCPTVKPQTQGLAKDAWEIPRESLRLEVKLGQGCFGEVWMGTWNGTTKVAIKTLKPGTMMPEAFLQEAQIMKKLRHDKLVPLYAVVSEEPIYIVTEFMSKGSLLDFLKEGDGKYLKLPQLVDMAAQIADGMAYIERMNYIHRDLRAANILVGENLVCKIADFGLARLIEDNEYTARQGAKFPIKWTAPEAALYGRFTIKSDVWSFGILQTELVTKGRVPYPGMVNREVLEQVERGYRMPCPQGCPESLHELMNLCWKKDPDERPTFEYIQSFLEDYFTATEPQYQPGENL
Sequence of Serine/threonine-protein kinase B-raf (Homo sapiens), P15056 [V600E] (P15056 whole entry V600E): as the sequence (P15056 whole entry) above, with V600E counted along it
Sequence of RAF proto-oncogene serine/threonine-protein kinase (Homo sapiens) (P04049 whole entry): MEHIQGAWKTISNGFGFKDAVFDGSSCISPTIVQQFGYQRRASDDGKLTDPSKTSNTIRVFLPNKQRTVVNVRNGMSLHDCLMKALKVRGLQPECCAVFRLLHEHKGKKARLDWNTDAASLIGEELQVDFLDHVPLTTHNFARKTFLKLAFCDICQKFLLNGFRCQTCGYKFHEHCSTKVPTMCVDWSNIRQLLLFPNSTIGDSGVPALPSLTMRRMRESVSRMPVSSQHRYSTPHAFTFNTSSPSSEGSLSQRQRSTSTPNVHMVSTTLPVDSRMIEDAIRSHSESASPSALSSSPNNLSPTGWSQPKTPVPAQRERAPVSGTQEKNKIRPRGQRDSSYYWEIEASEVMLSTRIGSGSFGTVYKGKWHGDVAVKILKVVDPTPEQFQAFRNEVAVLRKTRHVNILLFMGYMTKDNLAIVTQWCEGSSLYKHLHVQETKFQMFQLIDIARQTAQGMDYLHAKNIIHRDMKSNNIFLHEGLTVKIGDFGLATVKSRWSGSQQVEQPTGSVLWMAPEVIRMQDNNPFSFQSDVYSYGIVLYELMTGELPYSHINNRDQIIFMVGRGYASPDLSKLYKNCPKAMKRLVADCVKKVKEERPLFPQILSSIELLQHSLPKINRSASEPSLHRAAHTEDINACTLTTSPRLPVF
Sequence of Leucine-rich repeat serine/threonine-protein kinase 2 (Homo sapiens) (Q5S007 whole entry): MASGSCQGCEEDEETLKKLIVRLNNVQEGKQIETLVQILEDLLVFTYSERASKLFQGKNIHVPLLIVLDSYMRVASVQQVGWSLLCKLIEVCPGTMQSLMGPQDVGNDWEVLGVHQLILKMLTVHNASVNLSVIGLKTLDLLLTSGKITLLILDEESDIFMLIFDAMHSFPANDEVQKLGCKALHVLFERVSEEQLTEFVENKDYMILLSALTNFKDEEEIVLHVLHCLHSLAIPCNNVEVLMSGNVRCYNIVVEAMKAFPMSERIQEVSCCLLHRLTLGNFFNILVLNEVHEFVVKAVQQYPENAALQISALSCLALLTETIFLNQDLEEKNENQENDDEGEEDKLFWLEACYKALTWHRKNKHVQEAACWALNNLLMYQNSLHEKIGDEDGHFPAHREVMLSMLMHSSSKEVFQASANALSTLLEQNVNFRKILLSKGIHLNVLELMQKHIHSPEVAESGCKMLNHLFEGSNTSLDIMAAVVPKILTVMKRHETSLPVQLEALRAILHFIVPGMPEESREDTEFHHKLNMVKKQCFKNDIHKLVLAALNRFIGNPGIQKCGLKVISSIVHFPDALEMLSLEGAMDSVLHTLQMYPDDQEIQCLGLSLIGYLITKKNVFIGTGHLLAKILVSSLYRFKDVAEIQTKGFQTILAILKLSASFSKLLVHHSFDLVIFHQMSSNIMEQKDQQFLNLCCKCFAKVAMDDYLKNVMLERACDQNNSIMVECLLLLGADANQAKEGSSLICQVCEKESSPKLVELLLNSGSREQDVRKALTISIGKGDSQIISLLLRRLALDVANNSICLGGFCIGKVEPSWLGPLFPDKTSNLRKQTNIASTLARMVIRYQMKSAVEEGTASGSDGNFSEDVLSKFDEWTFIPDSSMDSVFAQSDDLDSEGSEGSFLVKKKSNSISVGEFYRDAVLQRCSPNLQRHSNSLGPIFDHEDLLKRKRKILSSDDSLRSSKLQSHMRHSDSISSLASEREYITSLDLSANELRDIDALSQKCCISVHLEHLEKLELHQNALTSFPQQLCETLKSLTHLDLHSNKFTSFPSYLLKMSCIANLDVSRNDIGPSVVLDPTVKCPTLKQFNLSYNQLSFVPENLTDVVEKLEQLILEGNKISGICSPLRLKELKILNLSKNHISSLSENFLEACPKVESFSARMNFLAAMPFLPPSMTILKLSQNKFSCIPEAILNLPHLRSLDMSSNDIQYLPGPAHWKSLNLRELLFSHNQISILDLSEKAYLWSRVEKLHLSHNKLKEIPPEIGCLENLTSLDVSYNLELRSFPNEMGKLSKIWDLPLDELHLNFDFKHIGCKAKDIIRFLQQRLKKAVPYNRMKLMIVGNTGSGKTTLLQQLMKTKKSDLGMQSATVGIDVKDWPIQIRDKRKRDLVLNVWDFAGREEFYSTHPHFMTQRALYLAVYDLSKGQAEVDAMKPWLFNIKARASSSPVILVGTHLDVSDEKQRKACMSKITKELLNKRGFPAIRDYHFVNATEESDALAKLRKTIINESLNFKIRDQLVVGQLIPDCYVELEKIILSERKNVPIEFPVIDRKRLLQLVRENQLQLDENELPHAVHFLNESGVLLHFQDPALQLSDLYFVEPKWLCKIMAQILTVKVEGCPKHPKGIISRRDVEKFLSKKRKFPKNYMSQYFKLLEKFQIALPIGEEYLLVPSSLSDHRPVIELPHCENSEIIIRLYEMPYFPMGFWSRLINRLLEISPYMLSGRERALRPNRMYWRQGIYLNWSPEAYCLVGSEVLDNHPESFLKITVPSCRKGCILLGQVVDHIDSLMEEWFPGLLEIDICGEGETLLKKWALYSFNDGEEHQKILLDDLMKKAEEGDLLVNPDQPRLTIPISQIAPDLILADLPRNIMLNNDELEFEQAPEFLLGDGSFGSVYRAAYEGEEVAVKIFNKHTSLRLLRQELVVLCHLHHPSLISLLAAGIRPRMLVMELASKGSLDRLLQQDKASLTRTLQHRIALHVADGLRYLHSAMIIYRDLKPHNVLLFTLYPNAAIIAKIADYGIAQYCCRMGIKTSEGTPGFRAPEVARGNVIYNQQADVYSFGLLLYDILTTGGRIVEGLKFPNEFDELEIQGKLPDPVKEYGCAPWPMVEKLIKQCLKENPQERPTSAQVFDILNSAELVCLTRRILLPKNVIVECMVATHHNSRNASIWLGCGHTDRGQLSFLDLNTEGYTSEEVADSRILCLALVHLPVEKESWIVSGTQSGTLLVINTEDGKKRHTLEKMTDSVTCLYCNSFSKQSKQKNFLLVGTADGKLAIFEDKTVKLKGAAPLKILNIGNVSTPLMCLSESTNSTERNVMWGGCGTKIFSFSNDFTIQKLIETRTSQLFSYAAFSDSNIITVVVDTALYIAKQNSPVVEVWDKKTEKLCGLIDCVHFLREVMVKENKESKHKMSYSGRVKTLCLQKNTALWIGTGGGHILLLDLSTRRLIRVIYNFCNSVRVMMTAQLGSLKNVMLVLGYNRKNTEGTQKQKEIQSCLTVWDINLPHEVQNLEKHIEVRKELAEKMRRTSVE
Sequence of Leucine-rich repeat serine/threonine-protein kinase 2 (Homo sapiens), Q5S007 [G2019S] (Q5S007 whole entry G2019S): as the sequence (Q5S007 whole entry) above, with G2019S counted along it

Row | SMILES | inhibition [1] | inhibition [2] | inhibition [3] | inhibition [4] | inhibition [5] | inhibition [6] | inhibition [7] | inhibition [8] | inhibition [9] | inhibition [10] | inhibition [11] | inhibition [12] | inhibition [13] | inhibition [14] | inhibition [15] | inhibition [16] | inhibition [17]
1 | CS(=O)(=O)CCNCc1ccoc1-c1ccc2ncnc(Nc3ccc(OCc4ccccc4)cc3)c2c1 | 3.68% | 4.12% | 21.9% | -0.82% | 2.26% | 1.03% | 1.49% | 1.75% | 1.31% | -1.29% | -1.65% | 0.62% | 1.15% | 1.37% | 3.82% | 2.44% | 2.57%
2 | CCN1CCC(C(=O)Nc2n[nH]c3nnc(-c4cccc(F)c4F)cc23)CC1 | 1.67% | 2.36% | -0.1% | -1.24% | 2.19% | -0.36% | 0.01% | 1.12% | 1.24% | -4.36% | -2.59% | 0.27% | 0.13% | 1.99% | 3.27% | 2.15% | 1.7%
3 | CS(=O)(=O)CCNCc1ccc(-c2ccc3ncnc(Nc4ccc(OCc5ccccc5)cc4)c3c2)o1 | 4.25% | 9.54% | 42.1% | 0.98% | 2.51% | 4.6% | 6.13% | 3.8% | 3.33% | -0.67% | 2.22% | 1.54% | 1.78% | 3.3% | 6.64% | 2.93% | 7.35%
4 | O=C(Nc1n[nH]c2nnc(-c3cccnc3)cc12)C1CC1 | 1.65% | 1.69% | 7.01% | -1.5% | 2.36% | 0.25% | 2.61% | 1.02% | 3.66% | -2.58% | -3.13% | -0.42% | -0.13% | 0.99% | 4.69% | 2.42% | 5.79%
5 | Cc1nnc(-c2cccc(-c3ccc(C(=O)NCC4CC4)cc3)c2)o1 | 4.17% | 5.35% | 7.53% | 4.93% | 7.42% | 8.68% | 6.82% | 7.4% | 5.64% | -0.41% | 1.67% | -1.48% | 2.66% | 3.32% | 5.55% | 4.33% | 7.83%
6 | CN(C)CCNC(=O)Nc1ccc(N(C)c2ccnc(Nc3ccc(CS(C)(=O)=O)cc3)n2)cc1 | 5.87% | 0.55% | 2.71% | 1.7% | 1.48% | 4.53% | 5.12% | 5.5% | 6.71% | -0.51% | -0.82% | -4.3% | 2.15% | 4.46% | 11.5% | 6.1% | 23%
7 | COc1ccccc1-c1cc(/C=C2\C(=O)Nc3ncc(Br)cc32)cc(Br)c1O | 3.41% | -0.07% | 12.9% | 2.43% | 6.67% | 6.58% | 10.5% | 7.25% | 8.04% | -0.19% | -9.49% | 2.4% | 1.85% | 7.41% | 17.6% | 13.5% | 55.3%
8 | Nc1ncnc2occ(-c3ccc(NC(=O)Nc4cc(C(F)(F)F)ccc4F)cc3)c12 | 35.9% and 19% | 6.63% and 1.99% | 32.5% and 23.6% | 1.41% and -6.7% | 3.15% and -0.06% | 2.87% and -2.08% | 7.26% and 0.64% | 2.85% and -0.81% | 11.3% and 5.32% | -9.78% and -3.09% | -6.08% and -5.86% | -1.81% and -1.2% | 1.77% and -0.37% | 13.6% and 6.55% | 18.1% and 19.4% | 8.38% and 6.37% | 35.4% and 28.6%
9 | COc1ccc2ncn(-c3cc(O[C@H](C)c4ccccc4C(F)(F)F)c(C(N)=O)s3)c2c1 | 2.75% | -2.36% | 1.07% | 2.16% | 2.62% | -0.46% | -2.23% | -1.03% | -0.82% | -0.27% | 0.1% | 1.48% | 0.87% | 4.72% | 15.9% | 5.16% | 31%
10 | Nc1nccc(-c2c(-c3ccc(F)cc3)ncn2C2CCNCC2)n1 | 1.14% and -0.71% | -1.29% and 0.36% | 11.9% and 16.2% | 1.4% and 0.85% | -2.69% and 1.59% | -2.89% and 1.95% | -0.2% and 7.76% | -4.19% and 1.23% | 0.9% and 7.41% | -3.57% and -1.58% | 8.14% and -2.89% | 3.05% and 0.88% | -1.58% and -0.23% | -1.76% and 1.62% | 3.33% and 3.21% | 0.34% and 3.78% | 4.42% and 3.38%
11 | COC(=O)Nc1nc2ccc(Oc3ccc(NC(=O)Nc4cc(C(F)(F)F)ccc4F)cc3)cc2s1 | 40% | 4.21% | 11.5% | 1.19% | -0.75% | 2.35% | 22.1% | 2.96% | 37.3% | 8.71% | 60.1% | 1.94% | 0.25% | 17.4% | 48.5% | 9.18% | 37.8%
12 | Cn1c(-c2nonc2N)nc2cnccc21 | 0.09% | 1.37% | 1.42% | 3.27% | 1.74% | 4.15% | 3.62% | 4.29% | 3.98% | 2.49% | 8.87% | 3.47% | 1.21% | 2.89% | 10.6% | 4.16% | 20.5%
13 | CS(=O)(=O)Nc1ccc(-c2ccc3c(NC(=O)C4CC4)n[nH]c3c2)cc1 | 13.6% | -0.59% | 4.94% | 1.11% | 3.42% | 4.42% | 6.73% | 4.74% | 6.11% | 4.35% | 5.45% | -4.64% | 1.75% | 9.03% | 5.46% | 9.88% | 15.1%
14 | NS(=O)(=O)c1cccc(N/C=C2\C(=O)Nc3ccccc32)c1 | 8.3% | 4.04% | 9.49% | 1.68% | 4.58% | 6.24% | 7.76% | 6.39% | 7.82% | -0.16% | 2.59% | 2.9% | 2.37% | 3.41% | 15.8% | 6.57% | 34%
15 | COc1cccc(-n2ncc3c(N/N=C/c4ccc(C(=O)NCCN(C)C)cc4)ncnc32)c1 | 60.6% | 58.5% | 86% | -2.3% | 4.14% | 11.1% | 27.8% | 9.71% | 23.6% | 2.11% | 1.13% | -3.06% | 1.87% | 8.48% | 17.2% | 12.5% | 49.6%
